Experiment [1] in a line: NCI Yeast Anticancer Drug Screen. Data for the rad50 strain (AID 155).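 Note: 0% = growth of vehicle-only cultures of the same strain.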 Particulars: S. cerevisiae rad50 strain growth inhibition, hits give high values. A digest of the protocol:
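Growth of the mutant yeast was measured after compound exposure and referenced to vehicle-treated cultures.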

A short description of experiment [2]: NCI Yeast Anticancer Drug Screen. Data for the mec2-1 strain (AID 157). The following applies: S. cerevisiae mec2-1 strain, hits give high values. In outline:
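Cells of the genetically defined mec2-1 yeast strain are incubated with test compound. Inhibition of growth is calculated against vehicle-treated controls.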

Experiment [3] can be described thus: NCI Yeast Anticancer Drug Screen. Data for the sgs1 mgt1 strain (AID 161).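 Note: 0% = growth of cultures given vehicle only.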 Particulars: S. cerevisiae sgs1 mgt1 strain, hits give high values. In outline: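 Mutant yeast exposed to compound; growth scored against vehicle-only wells.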
Experiment [4] is described as follows: NCI Yeast Anticancer Drug Screen. Data for the cln2 rad14 strain (AID 165).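 Note: 0% = growth equal to vehicle treated cultures.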 Particulars: S. cerevisiae cln2 rad14 strain, hits give high values. In outline: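 The screen exposed genetically defined yeast (cln2 rad14) to test compounds and scored growth inhibition relative to vehicle-treated controls.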
Experiment [5] can be described thus: NCI Yeast Anticancer Drug Screen. Data for the bub3 strain (AID 167). The following applies: S. cerevisiae bub3 mutant strain, hits give high values. In outline:
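Whole-cell yeast assay. The mutant strain was incubated with compounds, and growth inhibition was determined by comparison with vehicle-treated cells.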

A short description of experiment [6]: NCI Yeast Anticancer Drug Screen. Data for the mlh1 rad18 strain (AID 175). Particulars: S. cerevisiae mlh1 rad18 strain growth inhibition, hits give high values. In outline:
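Compound-treated yeast growth, normalised to vehicle controls. Strain bears defined DNA repair mutations.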

The mark [7] stands for this setting: at 5.0 µM (retest, dose inferred, filed as 0.5).
The mark [8] stands for this setting: at 50.0 µM (retest, dose inferred, filed as 5.0).

Molecules are shown by their SMILES. This is part of a sample that, as a whole, favours compounds with a hit. Of some 79,000 tested, about 15% had one in any assay. Values without a mark were called inactive. Active and inactive are the calls of the source. Cut-off read from the data, not from the text of the source: active = growth inhibition above about 70%; inactive = the rest.

Take `O=C(Nc1cccc(C(F)(F)F)c1)c1cc(Br)cc(Br)c1O`: the growth inhibition in experiment [1] (setting [7]) was 38%; in experiment [1] (setting [8]), 87% (active); in experiment [1] (at 50.0 µM), 83.2% (active); in experiment [2] (setting [7]), 37%; in experiment [2] (setting [8]) it was 80% (active); in experiment [2] (at 50.0 µM) it was 62.6%. Further, the growth inhibition in experiment [3] (setting [7]) is 44%; in experiment [3] (setting [8]), 85% (active); in experiment [3] (at 50.0 µM), 77% (active); in experiment [4] (setting [7]), 45%; in experiment [4] (setting [8]), 75% (active); in experiment [4] (at 50.0 µM) it was 67.5%. The growth inhibition in experiment [5] (setting [7]) was 44%; in experiment [5] (setting [8]) it was 83% (active); in experiment [5] (at 50.0 µM), 69.3%; in experiment [6] (setting [7]), 52%; in experiment [6] (setting [8]), 95% (active); in experiment [6] (at 50.0 µM) it was 64.1%.

For `S=c1sc2c(s1)SCCOCCOCCOCCS2`, the growth inhibition in experiment [1] (setting [7]) is -4%; in experiment [1] (setting [8]), 3%; in experiment [1] (at 50.0 µM), 29.3%; in experiment [2] (setting [7]), 5%; in experiment [2] (setting [8]), 7%; in experiment [2] (at 50.0 µM), 0.95%. In addition, the growth inhibition in experiment [3] (setting [7]) was -12%; in experiment [3] (setting [8]) it was 5%; in experiment [3] (at 50.0 µM) it was 30.6%; in experiment [4] (setting [7]), 12%; in experiment [4] (setting [8]), 8%; in experiment [4] (at 50.0 µM), 31.1%. The growth inhibition in experiment [5] (setting [7]) is 4%; in experiment [5] (setting [8]), 36%; in experiment [5] (at 50.0 µM), 22.2%; in experiment [6] (setting [7]), -15%; in experiment [6] (setting [8]), -13%; in experiment [6] (at 50.0 µM) it was 23.4%.

As for `O=C1NC(=S)S/C1=C/c1ccc(/C=C2/SC(=S)NC2=O)cc1`, the growth inhibition in experiment [1] (setting [7]) was -16%; in experiment [1] (setting [8]), -3%; in experiment [1] (at 50.0 µM), 21%; in experiment [2] (setting [7]), -10%; in experiment [2] (setting [8]) it was -14%; in experiment [2] (at 50.0 µM), 22.6%. Moreover, the growth inhibition in experiment [3] (setting [7]) is -6%; in experiment [3] (setting [8]) it was -3%; in experiment [3] (at 50.0 µM), 9.45%; in experiment [4] (setting [7]), -19%; in experiment [4] (setting [8]) it was -22%; in experiment [4] (at 50.0 µM), 58.4%. Further, the growth inhibition in experiment [5] (setting [7]) is -12%; in experiment [5] (setting [8]), -12%; in experiment [5] (at 50.0 µM) it was 7.75%; in experiment [6] (setting [7]), -15%; in experiment [6] (setting [8]), -19%; in experiment [6] (at 50.0 µM), 28.4%.

Regarding `CCOc1nc(N)nc(C)c1N=Nc1ccc(Cl)cc1`, the growth inhibition in experiment [1] (setting [7]) was 16%; in experiment [1] (setting [8]) it was 76% (active); in experiment [1] (at 50.0 µM), 95.5% (active); in experiment [2] (setting [7]), 4%; in experiment [2] (setting [8]) it was 58%; in experiment [2] (at 50.0 µM), 67.7%. Also, the growth inhibition in experiment [3] (setting [7]) is 14%; in experiment [3] (setting [8]), 75% (active); in experiment [3] (at 50.0 µM), 91.9% (active); in experiment [4] (setting [7]), -5%; in experiment [4] (setting [8]), 35%; in experiment [4] (at 50.0 µM) it was 74.8% (active). The growth inhibition in experiment [5] (setting [7]) was -1%; in experiment [5] (setting [8]), 19%; in experiment [5] (at 50.0 µM), 97.3% (active); in experiment [6] (setting [7]), 25%; in experiment [6] (setting [8]), 88% (active); in experiment [6] (at 50.0 µM) it was 89.6% (active).

With `CSc1cc(-c2cc3ccccc3o2)oc(=O)c1C#N`, the growth inhibition in experiment [1] (setting [7]) was 6%; in experiment [1] (setting [8]), -8%; in experiment [1] (at 50.0 µM), -1.6%; in experiment [2] (setting [7]) it was -1%; in experiment [2] (setting [8]) it was -10%; in experiment [2] (at 50.0 µM) it was -6.6%. Also, the growth inhibition in experiment [3] (setting [7]) is 3%; in experiment [3] (setting [8]), -11%; in experiment [3] (at 50.0 µM), -24.4%; in experiment [4] (setting [7]) it was -9%; in experiment [4] (setting [8]) it was -6%; in experiment [4] (at 50.0 µM) it was -4.5%. Besides, the growth inhibition in experiment [5] (setting [7]) is -5%; in experiment [5] (setting [8]), -8%; in experiment [5] (at 50.0 µM), 40.1%; in experiment [6] (setting [7]), -4%; in experiment [6] (setting [8]) it was -11%; in experiment [6] (at 50.0 µM) it was -23.9%.

On to `Cc1cc(C(O)(C(F)(F)F)C(F)(F)F)cc(C(O)(C(F)(F)F)C(F)(F)F)c1`, for which the growth inhibition is -1% in experiment [1] (setting [7]); 99% (active) in experiment [1] (setting [8]); 97.2% (active) in experiment [1] (at 50.0 µM); 12% in experiment [2] (setting [7]); 99% (active) in experiment [2] (setting [8]); 98.3% (active) in experiment [2] (at 50.0 µM). For the same molecule, the growth inhibition in experiment [3] (setting [7]) was -6%; in experiment [3] (setting [8]), 99% (active); in experiment [3] (at 50.0 µM), 52.8%; in experiment [4] (setting [7]), -4%; in experiment [4] (setting [8]), 99% (active); in experiment [4] (at 50.0 µM) it was 95.7% (active). For the same molecule, the growth inhibition in experiment [5] (setting [7]) was 6%; in experiment [5] (setting [8]), 98% (active); in experiment [5] (at 50.0 µM) it was 96% (active); in experiment [6] (setting [7]) it was 1%; in experiment [6] (setting [8]), 99% (active); in experiment [6] (at 50.0 µM), 97.8% (active).

Regarding `CC1CCC2(OC1)OC1CC3C4CCC5CC(OC6OC(COC7OC(CO)C(O)C(O)C7O)C(OC7OC(C)C(O)C(O)C7O)C(O)C6OC6OC(CO)C(O)C(O)C6O)CCC5(C)C4CCC3(C)C1C2C` (stereo unspecified), the growth inhibition was 0% in experiment [1] (setting [7]); 99% (active) in experiment [1] (setting [8]); 99.2% (active) in experiment [1] (at 50.0 µM); -1% in experiment [2] (setting [7]); 100% (active) in experiment [2] (setting [8]); 99.8% (active) in experiment [2] (at 50.0 µM). The growth inhibition is 16% in experiment [3] (setting [7]); 97% (active) in experiment [3] (setting [8]); 99.8% (active) in experiment [3] (at 50.0 µM); -2% in experiment [4] (setting [7]); 99% (active) in experiment [4] (setting [8]); 99.5% (active) in experiment [4] (at 50.0 µM). For the same molecule, the growth inhibition is 15% in experiment [5] (setting [7]); 100% (active) in experiment [5] (setting [8]); 99.6% (active) in experiment [5] (at 50.0 µM); 2% in experiment [6] (setting [7]); 100% (active) in experiment [6] (setting [8]); 99.7% (active) in experiment [6] (at 50.0 µM).

Source of the values: PubChem BioAssay (NCI).
